Among the data in publication PMC7862700, “An all-to-all approach to the identification of sequence-specific readers for epigenetic DNA modifications on cytosine” are binding signal values, retold here.

Assay in all cases: DAPPL (digital affinity profiling via proximity ligation, sequencing); 10 mM Tris-HCl pH 7.5, 50 mM NaCl, 1 mM DTT, 4% glycerol, room temperature, 30 min; GST-TFs on glutathione beads, 16-mer random dsDNA library, 0.1% formaldehyde crosslink after washing; high values mean tight binding
In one test the target is T1, FEV (Homo sapiens, UniProt Q99581 1-238).
T1 sequence: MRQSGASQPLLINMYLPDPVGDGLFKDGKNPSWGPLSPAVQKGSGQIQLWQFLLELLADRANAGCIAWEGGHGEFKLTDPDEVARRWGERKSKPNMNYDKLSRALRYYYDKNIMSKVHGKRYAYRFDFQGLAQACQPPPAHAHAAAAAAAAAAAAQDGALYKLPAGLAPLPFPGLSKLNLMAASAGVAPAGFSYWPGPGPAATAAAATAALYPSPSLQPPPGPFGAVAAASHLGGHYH
To be noted: protein: recombinant; tags: N-terminal GST; dsDNA, one strand shown. In a few lines:
(§1)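 Binding signal is each hexamer's read frequency for a factor divided by its frequency in the tag-only sample. The factors were GST-fused human transcription factors from yeast, captured on glutathione beads, DNA-barcoded and pooled with that sample. Pools were incubated with 200 nmole of a random double-stranded 16-mer DNA library in Tris/NaCl/DTT/glycerol buffer at room temperature for 30 min, then washed, crosslinked with 0.1% formaldehyde, proximity-ligated with BsaI/T4 ligase (1 h, 37 °C), PCR-amplified and sequenced on an Illumina NextSeq500.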

The next test deals with ETV5 (Homo sapiens, UniProt P41161 1-510). To be noted: protein: recombinant; tags: N-terminal GST; dsDNA, one strand shown. The essentials: as §1
ETV5, sequence (P41161 whole entry): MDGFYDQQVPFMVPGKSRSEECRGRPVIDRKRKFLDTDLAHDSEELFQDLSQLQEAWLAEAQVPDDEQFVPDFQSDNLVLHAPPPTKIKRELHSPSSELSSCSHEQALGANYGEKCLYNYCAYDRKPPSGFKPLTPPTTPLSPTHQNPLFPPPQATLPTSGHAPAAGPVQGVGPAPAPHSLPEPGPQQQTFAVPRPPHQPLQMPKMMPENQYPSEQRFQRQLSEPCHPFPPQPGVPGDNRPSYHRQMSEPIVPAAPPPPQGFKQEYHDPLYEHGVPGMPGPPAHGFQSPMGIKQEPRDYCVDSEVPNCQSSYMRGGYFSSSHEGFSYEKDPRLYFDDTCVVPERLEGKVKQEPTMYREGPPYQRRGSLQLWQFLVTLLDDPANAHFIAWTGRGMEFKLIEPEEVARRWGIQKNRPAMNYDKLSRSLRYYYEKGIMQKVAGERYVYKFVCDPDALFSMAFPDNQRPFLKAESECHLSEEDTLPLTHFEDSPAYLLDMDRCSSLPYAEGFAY
Another test has as its target HSF1 (Homo sapiens, UniProt Q00613 1-529). To be noted: protein: recombinant; tags: N-terminal GST; chain copies: 3; dsDNA, one strand shown. The essentials:
as §1

The next test deals with T2, SPIC (Homo sapiens, UniProt Q8N5J4 1-248).
T2 sequence: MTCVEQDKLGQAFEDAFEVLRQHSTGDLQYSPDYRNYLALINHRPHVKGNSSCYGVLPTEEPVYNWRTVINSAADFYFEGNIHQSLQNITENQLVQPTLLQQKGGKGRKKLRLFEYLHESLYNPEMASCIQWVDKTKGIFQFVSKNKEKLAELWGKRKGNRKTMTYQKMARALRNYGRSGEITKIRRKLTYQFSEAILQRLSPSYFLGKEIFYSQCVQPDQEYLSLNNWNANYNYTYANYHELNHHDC
To be noted: protein: recombinant; tags: N-terminal GST; dsDNA, one strand shown. The essentials: as §1

The target in the next test is ELF4 (Homo sapiens, UniProt Q99607 1-663). To be noted: protein: recombinant; tags: N-terminal GST; dsDNA, one strand shown. The essentials: as §1
ELF4, sequence (Q99607 whole entry): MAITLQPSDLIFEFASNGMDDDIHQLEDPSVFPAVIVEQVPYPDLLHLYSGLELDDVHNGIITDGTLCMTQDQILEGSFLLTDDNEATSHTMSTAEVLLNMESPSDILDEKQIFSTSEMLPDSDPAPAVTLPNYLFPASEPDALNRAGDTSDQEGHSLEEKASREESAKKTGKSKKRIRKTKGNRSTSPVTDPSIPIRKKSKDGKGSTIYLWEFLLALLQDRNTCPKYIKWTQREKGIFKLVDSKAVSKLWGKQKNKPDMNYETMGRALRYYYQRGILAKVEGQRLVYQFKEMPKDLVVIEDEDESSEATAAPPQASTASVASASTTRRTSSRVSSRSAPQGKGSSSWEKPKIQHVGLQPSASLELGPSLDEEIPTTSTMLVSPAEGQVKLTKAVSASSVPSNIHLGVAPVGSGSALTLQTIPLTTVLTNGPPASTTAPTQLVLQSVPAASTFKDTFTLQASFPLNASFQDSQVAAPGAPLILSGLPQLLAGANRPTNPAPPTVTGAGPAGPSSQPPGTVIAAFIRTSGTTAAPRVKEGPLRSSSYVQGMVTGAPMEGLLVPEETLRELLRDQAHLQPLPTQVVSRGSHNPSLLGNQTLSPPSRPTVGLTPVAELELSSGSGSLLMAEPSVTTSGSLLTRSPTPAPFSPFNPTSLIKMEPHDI
Another test has as its target T3, ELK4 (Homo sapiens, UniProt P28324-2 1-405).
T3 sequence: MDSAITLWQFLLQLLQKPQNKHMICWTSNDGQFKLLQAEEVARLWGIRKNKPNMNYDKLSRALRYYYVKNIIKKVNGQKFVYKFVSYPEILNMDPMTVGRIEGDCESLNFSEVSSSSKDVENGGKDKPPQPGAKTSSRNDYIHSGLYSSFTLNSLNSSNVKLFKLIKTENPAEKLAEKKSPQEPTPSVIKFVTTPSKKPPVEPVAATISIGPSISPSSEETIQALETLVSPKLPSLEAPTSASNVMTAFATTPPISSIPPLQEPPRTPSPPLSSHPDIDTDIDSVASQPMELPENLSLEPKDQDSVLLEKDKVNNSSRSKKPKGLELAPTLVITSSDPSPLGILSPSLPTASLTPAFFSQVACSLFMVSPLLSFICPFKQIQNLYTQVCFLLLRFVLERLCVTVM
To be noted: protein: recombinant; tags: N-terminal GST; dsDNA, one strand shown. The essentials: as §1

For another test, the target named is T4, ETV2 (Homo sapiens, UniProt O00321 1-342).
T4 sequence: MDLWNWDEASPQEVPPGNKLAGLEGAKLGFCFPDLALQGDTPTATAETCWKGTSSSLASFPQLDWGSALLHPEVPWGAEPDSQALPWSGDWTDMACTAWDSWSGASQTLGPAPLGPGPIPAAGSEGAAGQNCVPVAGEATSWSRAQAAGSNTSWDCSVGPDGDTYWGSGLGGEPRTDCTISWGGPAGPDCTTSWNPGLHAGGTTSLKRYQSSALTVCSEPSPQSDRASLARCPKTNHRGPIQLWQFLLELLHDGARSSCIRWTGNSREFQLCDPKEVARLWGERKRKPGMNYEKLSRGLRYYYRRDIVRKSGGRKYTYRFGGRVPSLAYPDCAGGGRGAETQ
To be noted: protein: recombinant; tags: N-terminal GST; dsDNA, one strand shown. The essentials:
as §1

A further test addresses CRX (Homo sapiens, UniProt O43186 1-299). To be noted: protein: recombinant; tags: N-terminal GST; dsDNA, one strand shown. The essentials:
as §1

Another test has as its target ETV1 (Homo sapiens, UniProt P50549 1-477). To be noted: protein: recombinant; tags: N-terminal GST; dsDNA, one strand shown. In a few lines:
as §1

The target of the next test is T5, ELF3 (Homo sapiens, UniProt P78545 1-371).
T5 sequence: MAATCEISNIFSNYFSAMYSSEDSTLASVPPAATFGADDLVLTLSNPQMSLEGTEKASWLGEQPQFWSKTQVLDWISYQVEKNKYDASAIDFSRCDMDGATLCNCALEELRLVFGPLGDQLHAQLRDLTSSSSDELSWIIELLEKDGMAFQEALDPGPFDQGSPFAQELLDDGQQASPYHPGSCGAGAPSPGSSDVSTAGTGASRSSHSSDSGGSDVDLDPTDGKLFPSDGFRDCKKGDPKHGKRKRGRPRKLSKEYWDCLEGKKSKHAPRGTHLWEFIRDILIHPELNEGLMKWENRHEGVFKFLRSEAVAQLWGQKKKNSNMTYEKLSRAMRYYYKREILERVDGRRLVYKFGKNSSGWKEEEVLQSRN
To be noted: protein: recombinant; tags: N-terminal GST; dsDNA, one strand shown. The essentials: as §1

HSF1, sequence (Q00613 whole entry): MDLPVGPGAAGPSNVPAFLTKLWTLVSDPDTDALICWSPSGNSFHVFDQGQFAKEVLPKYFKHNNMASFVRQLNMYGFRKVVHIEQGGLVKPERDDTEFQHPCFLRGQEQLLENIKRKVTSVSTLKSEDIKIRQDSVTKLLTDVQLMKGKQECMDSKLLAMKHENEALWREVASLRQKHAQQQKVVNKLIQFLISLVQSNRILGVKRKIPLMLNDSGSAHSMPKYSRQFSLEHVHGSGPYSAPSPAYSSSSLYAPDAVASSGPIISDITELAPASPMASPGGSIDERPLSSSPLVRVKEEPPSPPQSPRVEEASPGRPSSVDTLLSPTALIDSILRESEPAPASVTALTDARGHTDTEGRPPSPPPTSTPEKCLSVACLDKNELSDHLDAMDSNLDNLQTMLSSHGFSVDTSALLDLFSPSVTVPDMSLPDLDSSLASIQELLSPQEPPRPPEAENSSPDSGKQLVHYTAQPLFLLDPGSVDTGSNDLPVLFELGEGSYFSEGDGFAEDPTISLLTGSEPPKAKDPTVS
CRX, sequence (O43186 whole entry): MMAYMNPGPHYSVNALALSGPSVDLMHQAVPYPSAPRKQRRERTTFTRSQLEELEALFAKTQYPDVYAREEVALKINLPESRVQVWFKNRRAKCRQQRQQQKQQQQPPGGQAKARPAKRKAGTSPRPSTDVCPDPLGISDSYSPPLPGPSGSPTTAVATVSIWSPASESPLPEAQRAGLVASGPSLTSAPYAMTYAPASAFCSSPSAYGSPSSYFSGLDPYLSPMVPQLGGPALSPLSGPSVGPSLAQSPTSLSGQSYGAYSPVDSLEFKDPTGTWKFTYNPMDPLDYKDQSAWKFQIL
ETV1, sequence (P50549 whole entry): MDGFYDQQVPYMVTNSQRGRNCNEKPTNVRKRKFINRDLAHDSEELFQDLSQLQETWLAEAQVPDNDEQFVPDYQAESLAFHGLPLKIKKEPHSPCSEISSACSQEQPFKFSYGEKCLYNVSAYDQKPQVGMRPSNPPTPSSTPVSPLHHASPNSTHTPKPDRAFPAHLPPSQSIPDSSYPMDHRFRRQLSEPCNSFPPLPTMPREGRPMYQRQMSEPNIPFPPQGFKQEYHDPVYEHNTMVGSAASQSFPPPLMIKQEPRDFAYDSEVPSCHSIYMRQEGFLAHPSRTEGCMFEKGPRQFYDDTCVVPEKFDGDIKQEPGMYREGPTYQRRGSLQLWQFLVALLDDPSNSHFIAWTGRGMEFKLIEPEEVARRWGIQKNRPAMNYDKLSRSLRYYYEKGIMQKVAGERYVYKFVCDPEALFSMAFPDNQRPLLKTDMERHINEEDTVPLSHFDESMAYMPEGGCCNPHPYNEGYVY

Take AAGCAC: the binding signal is 1.23 fold enrichment (6-mer frequency, TF over GST control) with FEV; 1.12 fold enrichment (6-mer frequency, TF over GST control) in the test with ETV5; 1.04 fold enrichment (6-mer frequency, TF over GST control) with HSF1; 1.09 fold enrichment (6-mer frequency, TF over GST control) in the test with SPIC; 1.2 fold enrichment (6-mer frequency, TF over GST control) with ELF4; 1.12 fold enrichment (6-mer frequency, TF over GST control) with ELK4. The binding signal was 1.22 fold enrichment (6-mer frequency, TF over GST control) with ETV2; 1.09 fold enrichment (6-mer frequency, TF over GST control) with CRX; 1.14 fold enrichment (6-mer frequency, TF over GST control) with ETV1.

For the sequence CAGATG, the binding signal was 1.01 fold enrichment (6-mer frequency, TF over GST control) with ETV5; 1.01 fold enrichment (6-mer frequency, TF over GST control) with HSF1; 1.12 fold enrichment (6-mer frequency, TF over GST control) with SPIC; 1.02 fold enrichment (6-mer frequency, TF over GST control) with ELF4; 1.06 fold enrichment (6-mer frequency, TF over GST control) with ELK4; 1.01 fold enrichment (6-mer frequency, TF over GST control) in the test with ETV2. For the same sequence, the binding signal in the test with ETV1 is 1.01 fold enrichment (6-mer frequency, TF over GST control).

Regarding GAAAAG, the binding signal in the test with FEV is 1.04 fold enrichment (6-mer frequency, TF over GST control); with ETV5, 1.02 fold enrichment (6-mer frequency, TF over GST control); in the test with HSF1, 1.22 fold enrichment (6-mer frequency, TF over GST control); with SPIC, 1.1 fold enrichment (6-mer frequency, TF over GST control); with ELF4 it was 1.05 fold enrichment (6-mer frequency, TF over GST control); with ELK4, 1.01 fold enrichment (6-mer frequency, TF over GST control). The binding signal with ETV2 is 1.11 fold enrichment (6-mer frequency, TF over GST control); with CRX, 1.01 fold enrichment (6-mer frequency, TF over GST control); in the test with ETV1, 1.15 fold enrichment (6-mer frequency, TF over GST control).

Regarding GCCTAT, the binding signal was 1.16 fold enrichment (6-mer frequency, TF over GST control) with FEV; 1.3 fold enrichment (6-mer frequency, TF over GST control) with ETV5; 1.07 fold enrichment (6-mer frequency, TF over GST control) with HSF1; 1.12 fold enrichment (6-mer frequency, TF over GST control) in the test with SPIC; 1.18 fold enrichment (6-mer frequency, TF over GST control) with ELF4; 1.31 fold enrichment (6-mer frequency, TF over GST control) with ELK4. For the same sequence, the binding signal in the test with ETV2 is 1.2 fold enrichment (6-mer frequency, TF over GST control); in the test with CRX, 1.3 fold enrichment (6-mer frequency, TF over GST control); in the test with ETV1, 1.09 fold enrichment (6-mer frequency, TF over GST control).

Consider AATCGA, for which the binding signal with ETV5 was 1.05 fold enrichment (6-mer frequency, TF over GST control); with HSF1, 1.38 fold enrichment (6-mer frequency, TF over GST control); with SPIC, 1.11 fold enrichment (6-mer frequency, TF over GST control); in the test with ELF4, 1.03 fold enrichment (6-mer frequency, TF over GST control); with ELK4 it was 1.03 fold enrichment (6-mer frequency, TF over GST control); in the test with ELF3 it was 1.11 fold enrichment (6-mer frequency, TF over GST control). Besides, the binding signal with CRX was 1.2 fold enrichment (6-mer frequency, TF over GST control).

As to TTATCA, the binding signal with FEV was 1.06 fold enrichment (6-mer frequency, TF over GST control); with ETV5, 1.05 fold enrichment (6-mer frequency, TF over GST control); with HSF1, 1.44 fold enrichment (6-mer frequency, TF over GST control); with SPIC it was 1.12 fold enrichment (6-mer frequency, TF over GST control); in the test with ELF4, 1.08 fold enrichment (6-mer frequency, TF over GST control); with ELK4, 1.2 fold enrichment (6-mer frequency, TF over GST control). In addition, the binding signal was 1.13 fold enrichment (6-mer frequency, TF over GST control) with ETV2; 2.19 fold enrichment (6-mer frequency, TF over GST control) with CRX; 1.06 fold enrichment (6-mer frequency, TF over GST control) in the test with ETV1.

For TTTGGC, the binding signal with FEV is 1.27 fold enrichment (6-mer frequency, TF over GST control); with ETV5, 1.32 fold enrichment (6-mer frequency, TF over GST control); in the test with HSF1 it was 1.23 fold enrichment (6-mer frequency, TF over GST control); with SPIC it was 1.45 fold enrichment (6-mer frequency, TF over GST control); with ELF4, 1.26 fold enrichment (6-mer frequency, TF over GST control); with ELK4 it was 1.23 fold enrichment (6-mer frequency, TF over GST control). In addition, the binding signal with ETV2 was 1.31 fold enrichment (6-mer frequency, TF over GST control); with CRX, 1.49 fold enrichment (6-mer frequency, TF over GST control); with ETV1, 1.22 fold enrichment (6-mer frequency, TF over GST control).

For ATCATA, the binding signal was 1.07 fold enrichment (6-mer frequency, TF over GST control) in the test with FEV; 1.09 fold enrichment (6-mer frequency, TF over GST control) with ETV5; 1.16 fold enrichment (6-mer frequency, TF over GST control) in the test with HSF1; 1.04 fold enrichment (6-mer frequency, TF over GST control) with SPIC; 1.08 fold enrichment (6-mer frequency, TF over GST control) with ELF4; 1.08 fold enrichment (6-mer frequency, TF over GST control) with ELK4. For the same sequence, the binding signal with ETV2 was 1.16 fold enrichment (6-mer frequency, TF over GST control); with CRX, 1.39 fold enrichment (6-mer frequency, TF over GST control); with ETV1, 1.08 fold enrichment (6-mer frequency, TF over GST control).
